Screening data as filed in PubChem BioAssay.
In the library only some 1.6% were active in any assay of this set; here they are far more common.
Yeast superoxide – reduction of superoxide in aged yeast, primary screen, HTS; hit rate 0.18% among 330,000; AID 2690, 2010; superoxide response (% of plate mean), % at 10 µM; S. cerevisiae aged cells, superoxide DHE fluorescence; hits give low values;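 active means superoxide response under a set limit, about three screen SD below normal, cut at about 65% in these data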;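 further: yeast aged for seven days with compound at 30 °C before DHE staining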
ATG4B inh – ATG4B protease inhibitors, primary screen, biochemical, fluorescence, uHTS | inhibition, % at 8.33 µM | Cysteine protease ATG4B (Homo sapiens), Q9Y4P1 | hit rate 0.51% among 340,000 | ATG4B cleavage of LC3-PLA2, NBD-HPC fluorescence, 1 h; in the data active means inhibition above about 40%
Target sequence (Q9Y4P1 whole entry, looked up): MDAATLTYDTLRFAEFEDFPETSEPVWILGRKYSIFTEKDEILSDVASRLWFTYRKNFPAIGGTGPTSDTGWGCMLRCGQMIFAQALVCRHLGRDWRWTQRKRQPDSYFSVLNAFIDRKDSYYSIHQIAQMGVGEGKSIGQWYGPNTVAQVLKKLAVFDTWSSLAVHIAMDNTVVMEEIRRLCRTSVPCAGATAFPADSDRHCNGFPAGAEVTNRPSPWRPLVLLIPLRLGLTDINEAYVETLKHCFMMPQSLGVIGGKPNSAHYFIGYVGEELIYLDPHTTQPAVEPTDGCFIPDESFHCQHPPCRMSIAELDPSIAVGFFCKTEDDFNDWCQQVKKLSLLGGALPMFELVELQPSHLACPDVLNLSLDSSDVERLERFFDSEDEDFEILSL
GRK2 inh – compounds blocking aptamer binding on GRK2 – biochemical, human GRK2, bead flow cytometry, HTS, primary screen. hit rate 0.59% among 330,000. FAM-aptamer displacement from GRK2. inhibition of aptamer binding, % at 10 µM;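 active means inhibition of aptamer binding above 40%, roughly 3 SD of noise, on plates passing a quality check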;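 further: median bead fluorescence of bound FAM aptamer so fluorescent compounds give negative values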
Efflux pump mplx – inhibitors of Candida efflux pumps in yeast, primary screen, S. cerevisiae, Nile Red, multiplex; S. cerevisiae Candida pump triplex; inhibition, % at 10 µM; hit rate 0.44% among 330,000; AID 485275, 2010;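 active means plate passing quality check with inhibition over a set limit, or well fluorescence over plate mean plus 4 SD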;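 further: Nile Red retained in pooled yeast measured as flow cytometry median fluorescence; higher means more Nile Red kept so more efflux inhibition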
GRK2 inh confirm – GRK2 aptamer-displacing inhibitors, retest, confirmation, biochemical, cherry pick 1, bead flow cytometry; aptamer displacement, % at 10 µM; bead-bound GRK2, FAM-aptamer displacement; hit rate 4% among 2,000; shares compounds with GRK2 inh;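 active means aptamer displacement above 40%, near three times the noise of non-fluorescent compounds, on plates passing quality checks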;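 further: negative values mostly reflect intrinsic compound fluorescence rather than true enhancement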
Aptamer quench SP – aptamer fluorescence quenching in GRK2 counter-screen | shares compounds with GRK2 inh | Carboxyfluorescein RNA aptamer on beads, flow cytometry quenching; hits give low values | 2,000 tested, under 10 active | fluorescence response (% of DMSO), % at 10 µM | AID 504580;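 active means compounds that quench the bead-bound fluorescent RNA probe, cutting fluorescence to under half of the solvent control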;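 further: counterscreen run without GRK2 so only probe quenching by compound is measured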
GRK2 CP2 – GRK2 aptamer-displacing inhibitors, hit retest, confirmation, biochemical, cherry pick 2, bead flow cytometry. shares compounds with GRK2 inh. bead-bound GRK2, FAM-aptamer displacement. inhibition of aptamer binding, % at 10 µM. 360 tested, under 10 active. AID 504782, 2011;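 active means inhibition of aptamer binding above 40%, about triple the noise seen with nonglowing compounds, on plates passing quality control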;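 further: negative values mostly come from compounds that fluoresce themselves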
FAM quench SP – counter-screen for GRK2 binding hits: quenchers of fluorescent RNA aptamer; 360 tested, under 10 active; fluorescence response vs DMSO, % at 10 µM; carboxyfluorescein RNA aptamer beads, flow cytometry quenching; hits give low values; shares compounds with GRK2 inh;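 active means response vs DMSO under 50%, meaning signal dropped by over half, treated as fluorescence quencher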;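 further: labelled aptamer on streptavidin beads without GRK2 as a quench counter-screen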
A number is an active result; 0 = inactive; - = not tested or not shown.

SMILES	Yeast superoxide	ATG4B inh	GRK2 inh	Efflux pump mplx	GRK2 inh confirm	Aptamer quench SP	others
O=C(Nc1cccc(-c2nc3ncccc3o2)c1)c1sc2ccccc2c1Cl	0	0	0	0	-	-
OC(CNC1CCCCCC1)COc1cccc2ccccc12 (configuration not stated)	0	0	52.0	0	0	0
CC(C)(C)C(=O)COC(=O)c1ccc(N)c([N+](=O)[O-])c1	0	0	0	0	-	-
O=C(Cc1cccs1)Nc1nc2c(ccc3ccccc32)s1	0	0	0	0	-	-	GRK2 CP2=0;FAM quench SP=0
Cc1ccc(CNC(=O)C2CCCN(S(=O)(=O)c3c(C)noc3/C=C/N(C)C)C2)cc1 (configuration not stated)	0	0	-	0	0	0
Cc1nc(C)n(CCNS(=O)(=O)c2ccc(C)c(C)c2)n1	0	0	0	0	-	-
NC(=S)N1OC[C@@H]2COc3ccc4ccccc4c3[C@@H]21	0	0	65	0	0	0
CCC(Oc1ccccc1)C(=O)Nc1nnc(S(=O)(=O)Nc2ccccc2)s1 (configuration not stated)	0	0	49.0	0	0	0
Cc1c(Br)cnn1C(C)C(=O)N1CCN(c2ccc(F)cc2)CC1 (configuration not stated)	0	0	0	0	-	-
Cc1ccc(-c2cccc(C3CC=CC4C3C(=O)N(Cc3ccccc3)C4c3cc(C)ccc3F)c2)cc1 (configuration not stated)	0	0	0	0	0	0
Cc1cccc(OCCSc2nc3ccccc3n2CC(=O)O)c1	0	0	0	0	-	-
Cc1ccc(S(=O)(=O)/N=C(\c2ccccc2)N(C)S(=O)(=O)c2ccc(C)cc2)cc1	0	0	66	0	0	0
O=C(Nc1ccc(Nc2ccccc2)cc1)c1ccccc1	0	0	100.0	0	0	0
OCCN1CCN(CC/C=C2/c3ccccc3CSc3ccccc32)CC1	0	0	0	0	-	-
CC(C)(C)OC(=O)N1CCC2(CC1)Oc1ccc(F)cc1C(=O)C21CC(c2ccc(Cl)cc2)=NO1 (configuration not stated)	0	-	0	0	-	-
Cc1ccc(/C=N/n2c(-c3cccnc3)n[nH]c2=S)s1	0	0	0	0	-	-
CC(=O)N(c1ccccc1)c1ccc([N+](=O)[O-])cc1[N+](=O)[O-]	0	0	0	0	-	-	GRK2 CP2=0;FAM quench SP=0
COc1ccc(-c2cc(C(=O)N3CCc4ccccc4C3)no2)cc1	0	0	0	0	-	-
COC(=O)C1=C(C(=O)OC)[C@]2([C@@H]3CCCCN[C@@H](Cc4ccccc4)C(=O)N3Cc3ccccc3)C=C[C@H]1O2	-	0	-	-	-	-
COc1ccc(C2C(C(=O)c3ccco3)=C(O)C(=O)N2c2nnc(C)s2)cc1 (configuration not stated)	0	0	0	0	-	-
Cc1cccc(NC(=O)CCS(=O)(=O)c2cccc3nsnc23)c1C	0	0	0	0	-	-	GRK2 CP2=0;FAM quench SP=0
NC(CCCCCP(=O)(c1ccccc1)c1ccccc1)C(=O)O (configuration not stated)	0	0	87.0	0	0	0
CC(=O)/C=C(\C)N=Nc1c(O)[nH]c2ccccc12	0	0	0	0	-	-
CCOc1ccc(OCCC(=O)N2CCc3cc(OC)c(OC)cc3C2)cc1	0	0	94	0	0	0
O=C(Nc1cc(Cl)ccc1N1CCOCC1)c1ccc(N2CCCCC2)c([N+](=O)[O-])c1	0	0	42	0	-	-	GRK2 CP2=0;FAM quench SP=0
SMILES	Yeast superoxide	ATG4B inh	GRK2 inh	Efflux pump mplx	GRK2 inh confirm	Aptamer quench SP	others
O=C(CCN1C(=O)c2ccccc2C1=O)Nn1cnnc1	0	0	52	0	0	0
Nc1c(C(=O)NCc2ccc3c(c2)OCO3)nnn1Cc1ccc(Br)cc1	0	0	0	0	-	-
Cc1cc(C(=O)NNc2c(Cl)cccc2Cl)n(C(C)(C)C)n1	0	0	0	0	-	-
c1cc2c(cc1Cn1cnnn1)OCO2	0	0	0	0	-	-
CN(C)c1ccc(C(=O)c2ccccc2)cc1	0	0	0	0	-	-
CCC(C)NC(=O)Cn1cnc2sc(C)cc2c1=O (configuration not stated)	0	0	43.0	0	0	0
CCOC(=O)N1CCC(N2C(=O)c3ccccc3C2Nc2ccc(S(=O)(=O)N3CCOCC3)cc2)CC1 (configuration not stated)	0	0	0	0	-	-
Cc1nc(SCc2ccc(OCCC(C)C)cc2)n[nH]1	0	0	100.0	0	0	0
COc1ccc2[nH]c(C)cc(=O)c2c1	0	0	0	0	-	-
O=C(c1ccc(=O)oc1)N1CCOCC1	0	0	87	0	0	0
Cc1cc(/C=N\NC(=O)COc2cccc3cccnc23)c(C)n1-c1ccc(Br)cc1	0	0	55	0	0	0
COc1ccc(OC)c(N(C(=O)c2snc(C(N)=O)c2N)C(C(=O)NCC2CCCO2)c2ccc3ncccc3c2)c1 (configuration not stated)	0	0	50	0	0	0
CSc1ccccc1NS(=O)(=O)c1cccc2nonc12	0	0	0	0	-	-
Cn1c(CCNC(=O)c2ccccc2)nc2cc(NC(=O)C3CCCCC3)ccc21	0	0	0	0	0	0
COc1ccc(OC(=O)c2cnn(-c3ccccc3)c2C)cc1	0	0	44.0	0	0	0
O=C(Nn1cnnc1)c1cc(Br)ccc1Cl	0	0	53.0	0	0	0
Cc1cc(NC(=O)Nc2cccc(C(F)(F)F)c2)n(C)n1	0	0	74.0	0	0	0
Cc1c(NC(=O)C(C)OC(=O)c2cccc(S(=O)(=O)N3CCOCC3)c2)c(=O)n(-c2ccccc2)n1C (configuration not stated)	0	0	76.0	0	0	0
O=C(NCC1CCN(Cc2cccc(Cl)c2)CC1)C1CCCN(c2ncnc3c2nc2n3CCCCC2)C1 (configuration not stated)	0	0	0	0	0	0
COc1ccc2oc(C(=O)N(Cc3ccco3)Cc3cccs3)c(C)c2c1	0	0	80	0	0	0
COc1cc2c(cc1OC)C(C)N(C(=O)c1cccs1)CC2 (configuration not stated)	0	0	81.0	0	0	0
COc1ccc(CNC(=O)COC(=O)c2ccc3c(c2)OCCO3)cc1	0	0	58	0	0	0
Cc1cc(C)nc(SCNC(=O)c2ccccc2)n1	0	0	48.0	0	0	0
S=C(NCC1COc2ccccc2O1)Nc1ccccc1 (configuration not stated)	0	0	0	0	-	-
